This note sets out measurements from PubChem BioAssay (NCATS).

Inconclusive results are not listed. A call without a number means that no potency is given here. Calls of active or inactive are those of the source. Calls follow the shape of the dose curve; as a rule, active = well fitted cell-killing curve with a large enough effect; inconclusive = small, poorly fitted or top-dose-only effect, or effect the other way; inactive = no such curve, though single readings can be large or run the other way.
Potency is read from the fitted curve at half-maximal effect.

The test in a line: Quantitative High-Throughput drug screen in 47 multiple myeloma cell lines against the NCATS MIPE library collection: KMS28PE_JCRB cell viability assay (AID 1918983). Also: nearly all actives have a fitted effect of over 35% in size. As to conditions: KMS28PE multiple myeloma viability, CellTiter-Glo ATP, 48 h; series mostly up to 45.8 µM. An excerpt: PI: Beverly A. Mock Ph.D.
Laboratory of Cancer Biology and Genetics,
Center for Cancer Research, National Cancer Institute,
National Institute of Health, Bethesda, Maryland
Drug resistance and disease progression are common in multiple myeloma (MM) patients, underscoring the need for new therapeutic combinations. […] We hypothesized that effective combinations would reduce MYC expression and enhance p16 activity. […] These preclinical data identify potentially useful drug combinations for evaluation in drug-resistant MM and reveal potential mechanisms of combined drug sensitivity.
Described herein is the primary MIPE qHTS used to cherrypick compounds. Validated compounds were then further tested for potential synergistic activiy.
[1] Peat TJ, Gaikwad SM, Dubois W, Gyabaah-Kessie N, Zhang S, Gorjifard S, Phyo Z, Andres M, Hughitt VK, Simpson RM, Miller MA, Girvin AT, Taylor A, Williams D, D'Antonio N, Zhang Y, Rajagopalan A, Flietner E, Wilson K, Zhang X, Shinn P, Klumpp-Thomas C, McKnight C, Itkin Z, Chen L, Kazandijian D, Zhang J, Michalowski AM, Simmons JK, Keats J, Thomas CJ, Mock BA. Drug combinations identified by high-throughput screening promote cell cycle transition and upregulate Smad pathways in myeloma. Cancer Lett. 2023 Aug 1;568:216284. doi: 10.1016/j.canlet.2023.216284. Epub 2023 Jun 24. PMID: 37356470; PMCID: PMC10408729.
SEQUENCE No. (e.g., 1, 2, 3, etc.); […] (e.g., Cells, Incubation, Reagent, etc.); VALUE and DESCRIPTION.
1; Cells; 5 uL; white, solid bottom 1536-well Greiner assay plate.
2; Compounds; 23 nL; Kalypsis pin tool (Wako USA) equipped with a 1536-well pin head to transfer to the assay plates.
3; Incubation; 48 hours; 37C incubation.
4; Reagent;5uL; CellTiter Glo (Promega).
5; Detector; 425V; Luminescence; Viewlux PerkinElmer.
NOTES (numbers refer to Sequence numbers above)
1. The cell-based screening methods employed in this study were like those previously published. Briefly, the corresponding myeloma cell lines were screened in 1,536-well plates with 500 cells, 5-uL per well for inhibition of cell viability (assessed by measuring ATP levels with CellTiterGlo).
2. NCATS MIPE 4.0 library of approved and investigational drugs were added using the Kalypsis pin tool. Wells treated with DMSO only for 100% viability and media only for 0% viability were used as controls.
3. The assay plates were covered and incubated for 48 hours in a 37C, 5% CO2 incubator with controlled humidity.
4. After 48 hours, CellTilter-GloTM luminescent substrate mix (Promega) reagent was added to the assay plate and plates we incubated for 5 min at room temperature.
5. Signal was measured as median relative luminescence units on a ViewLux (PerkinElmer) multiplate reader.
[1] Heske CM, Davis MI, Baumgart JT, Wilson K, Gormally MV, Chen L, Zhang X, Ceribelli M, Duveau DY, Guha R, Ferrer M, Arnaldez FI, Ji J, Tran HL, Zhang Y, Mendoza A, Helman LJ, Thomas CJ. Matrix Screen Identifies Synergistic Combination of PARP Inhibitors and Nicotinamide Phosphoribosyltransferase (NAMPT) Inhibitors in Ewing Sarcoma. Clin Cancer Res. 2017 Dec 1;23(23):7301-7311. doi: 10.1158/1078-0432.CCR-17-1121. Epub 2017 Sep 12. PMID: 28899971; PMCID: PMC6636827.
(In general: ATP-based viability assays read luminescence as a measure of living cells.)
Take `CN1C(=O)CCS(=O)(=O)C1c1ccc(Cl)cc1` (stereo not given): the Potency entry was “inactive”.

On to `COc1cc(OC)c(OC)cc1C=O`, for which the Potency entry is “inactive”. In the case of `CN1C(=O)COc2c(C(=O)NC3CN4CCC3CC4)cc(Cl)cc21` (stereo not given), the Potency entry was “inactive”. As for `C[C@]12CCC(=O)C=C1CC[C@@H]1[C@H]3CC[C@](C)(O)[C@@]3(C)CC[C@@H]12`, the Potency result is “inactive”. Regarding `CC(C)c1cccc(C(C)C)c1O`, the Potency result was “inactive”. Take `CC(C)C[C@H](CN)CC(=O)O`: the Potency entry is “inactive”. In the case of `C[C@](O)(CS(=O)(=O)c1ccc(F)cc1)C(=O)Nc1ccc(C#N)c(C(F)(F)F)c1` it was 26.4 µM (active); in that of `CCC1(c2ccc(N)cc2)CCC(=O)NC1=O` (stereo not given), “inactive”; in that of `CC(NC(C)(C)C)C(=O)c1cccc(Cl)c1` (stereo not given), “inactive”. Take `C[C@]12CC[C@H]3[C@@H](CC[C@@]45O[C@H]4C(O)=C(C#N)C[C@]35C)[C@H]1CC[C@H]2O`: the Potency entry is “inactive”.
